Structures are written as SMILES. Several values for one entry are separate records, joined by “and”; a condition that tells them apart may be missing. Equal values may be shown once. This is part of a sample that, as a whole, favours compounds with a hit. Of some 83,000 tested, about 20% had one in any assay.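 Single-dose data. Exposure time 48 hours. Values below 10 considered active.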 Activity calls are given as the source filed them.

We go through 25 molecules from PubChem BioAssay (NCI).

This assay relates to MDA-MB-468 breast. The assay is described as follows: NCI-60 one-dose screen, 48 h (100 = growth as untreated, 0 = no growth, -100 = all killed). As to conditions: 10 µM unless noted.
As to `C=C(C)[C@@H]1CC[C@]2(C(=O)NCCCO)CC[C@]3(C)[C@H](CC[C@@H]4[C@@]5(C)CCCNC(C)(C)[C@@H]5CC[C@]43C)[C@@H]12`, the growth is 72.3% (inactive).

As to `C=C1SC(=Nc2c(C)cccc2C)N(c2nc(Cl)nc(Cl)n2)C12CCCCC2`, the growth was 101% (inactive).

For the molecule `C=C1C(=O)O[C@H]2[C@H]1CC/C(Cn1cc(-c3cc(C(F)(F)F)cc(C(F)(F)F)c3)nn1)=C\CC[C@@]1(C)O[C@@H]21`, the growth was -56.7% (active).

Take `CCCC(c1nnnn1C1CCCCC1)N1CCN(C(=O)c2ccco2)CC1` (stereo not given): the growth was 15.2% (inactive).

With `COc1cc(/C=C/C(=O)c2ccc(Oc3ncnc4ccccc34)cc2)cc(OC)c1OC`, the growth is 13.8% (inactive).

In the case of `Cc1noc(C)c1C(=O)OCc1coc2ccccc2c1=O`, the growth was 24.5% (inactive).

In the case of `O=C(NCCCNc1cc(-c2cn(-c3ccccc3)nc2-c2cccc(O)c2)ccn1)c1cccc(O)c1`, the growth is 29.3% (inactive).

For the molecule `CCCOc1nc(SCCC)nc2c1cnn2-c1ccccc1`, the growth was 106% (inactive).

On to `O=C1NCN(c2ccccc2)C12CCN(CCCC(c1ccc(F)cc1)c1ccc(F)cc1)CC2`, for which the growth is 43% (inactive).

`COC(=O)[C@]12CC[C@@H](C)[C@H](C)[C@@H]1C1=CC[C@@H]3[C@@]4(C)C[C@@H](OC(=O)/C=C/c5ccccc5)[C@H](O)[C@@](C)(CO)[C@@H]4[C@H](O)C[C@@]3(C)[C@]1(C)CC2`: the growth is -19.2% (active).

In the case of `CC(=O)Nc1ccc2oc(=O)ccc2c1`, the growth was 83% (inactive).

As for `N=C(N)c1ccc(-c2ccc(-c3ccc(Cl)c(Cl)c3)s2)nc1`, the growth was -65.4% (active).

`O=S(=O)(Oc1ccc(-c2cn3ccoc3n2)cc1)c1cccc(C(F)(F)F)c1`: the growth is 86.9% (inactive).

With `O=C1CSC(=O)N1Cc1cc2ccccc2nc1Cl`, the growth was 97.8% (inactive).

Turning to `CC(C)NCC(O)c1ccc(O)c(O)c1` (stereo not given), the growth is 89.3% (inactive) and 104% (inactive) and 97.9% (inactive).

As to `Nc1ccc(-c2ccncc2)cc1NC(=O)N1CCCC1`, the growth is 94.2% (inactive).

In the case of `Nc1ccc(Br)cn1`, the growth was 93.6% (inactive).

Consider `O=C1CC(=O)N2CSCN(C(c3ccccc3)c3nc4ncncc4[nH]3)C2=N1` (stereo not given), for which the growth is 102% (inactive).

For the molecule `CCCCCN1C=C/C(=C\C(=O)N(C)c2ccc(Br)cc2)c2ccccc21`, the growth is 73.8% (inactive).

Consider `CCCS(=O)(=O)Nc1cccc(Nc2ncnc3cc(NC(=O)CCl)ccc23)c1Cl`, for which the growth is -41.8% (active).

With `CC1(c2ccc(Br)cc2)NC(=O)NC1=O` (stereo not given), the growth was 110% (inactive).

Regarding `C[C@@H](Nc1c(C#N)cnc2ccc(-c3cnc(Cl)c(NS(C)(=O)=O)c3)cc12)c1ccccc1`, the growth was -36% (active).

As to `COc1ccc(-c2nc3sccn3c2/C=C/C(=O)c2cc(F)cc(F)c2)cc1`, the growth is 85.8% (inactive).

As to `CCCCCCNC(=O)Oc1ccc(/C(=C(\C)c2ccc(Cl)cc2)c2ccc(OCCN3CCCCC3)cc2)cc1`, the growth was 25.1% (inactive).

For the molecule `CCc1ccc(CCC(=O)Nc2ncc(Cc3ccc(Cl)cc3)s2)o1`, the growth is 0.812% (active).
